Values joined by “and” are separate entries in the source; they are usually repeats but may differ in a detail not shown here. Identical values can stand only once. Results filed as inconclusive are left out. Entries that show only a call come without a potency. Active and inactive are the calls of the source. The call rests on the fitted dose curve; in most records, active means well fitted cell-killing curve with a large enough effect in the repeat runs; inconclusive means weak or mixed curves, or effect the other way; inactive means flat fitted curve, though single readings scatter.
assay: qHTS assay to identify small molecule that activate the aryl hydrocarbon receptor (AhR) signaling pathway - cell viability counter screen (AID 743086); settings: HepG2-AhR-luc viability, CellTiter-Fluor, 24 h; series mostly up to 70.3 µM; further: nearly all actives have a fitted effect of over 45% in size
Outline: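 HepG2-AhR-luc (HG2L7.5c1) cells, 4000/well, treated 24 h at 37 C with compound; viability measured as CellTiter-Fluor fluorescence after 30 min in the same wells as the luciferase read.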
Potency means the concentration at half of the fitted maximal effect.

Compound	Potency
N[C@@H](CCC(=O)O)C(=O)O	inactive
CC(C)C1CCC(O)CC1 (stereo not given)	inactive
CO[C@@]1(NC(=O)CSC[C@@H](N)C(=O)O)C(=O)N2C(C(=O)O)=C(CSc3nnnn3C)CS[C@@H]21	inactive
CCCCN1C=CN(C)C1	inactive
CC(C#N)(CCC(=O)O)N=NC(C)(C#N)CCC(=O)O (stereo not given)	inactive
NS(=O)(=O)Cc1noc2ccccc12	inactive
O=S(=O)(O)c1cc(O)c(O)c(S(=O)(=O)O)c1	inactive
[O-][n+]1cccc(CO)c1	inactive
O=C(O)CC(C(=O)O)S(=O)(=O)O (stereo not given)	inactive
NC(CCC(=O)O)C(=O)O (stereo not given)	inactive
c1ccc(Cc2ccccc2)cc1	inactive
NCCCC[C@H](N[C@@H](CCc1ccccc1)C(=O)O)C(=O)N1CCC[C@H]1C(=O)O	inactive
CC(=O)c1ccccc1[N+](=O)[O-]	inactive
Nc1ccncc1N	inactive
CCOC(=O)c1cnc2c(cnn2CC)c1NN=C(C)C	inactive
CN1CC(=O)N/C1=N/C(=O)Nc1cccc(Cl)c1	inactive
CC(=O)O[C@@]12CO[C@@H]1C[C@H](O)[C@@]1(C)C(=O)[C@H](O)C3=C(C)[C@@H](OC(=O)[C@H](O)[C@@H](NC(=O)OC(C)(C)C)c4ccccc4)C[C@@](O)([C@@H](OC(=O)c4ccccc4)[C@H]21)C3(C)C	33.5 µM (active) and 26.6 µM (active)
COc1cc(C(=O)NCc2ccc(OCCN(C)C)cc2)cc(OC)c1OC	inactive
O=[N+]([O-])c1ccc(/C=N\O)o1	inactive
CCN[C@@H]1C[C@H](N)[C@@H](OC2OC(CN)=CCC2N)[C@H](O)[C@H]1O[C@H]1OC[C@](C)(O)[C@H](NC)[C@H]1O (stereo not given in full)	inactive

Source: PubChem BioAssay (Tox21)
